Results on 95 molecules are retold here after PubChem BioAssay AID1347074 (Center for Chemical Genomics, University of Michigan, 2019).

SMILES strings stand for the structures. Hit rate of the full screen: of about 47,000 compounds, about 2,800 (6%) were called active. The full list was thinned out, with actives kept by preference. Values without a mark were called inactive. Rule as the data show it: active = z-score above about 3 (passing the limit was not always enough); inactive = the rest.

The target in the assay is Endoribonuclease Dicer (Homo sapiens) (UniProt Q9UPY3). The assay is described as follows: inhibitors of Dicer pre-microRNA processing, primary screen, biochemical, cat-ELCCA, chemiluminescence (AID 1347074).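 Also: plate controls were vehicle for no effect and no enzyme for full effect; higher signal means more uncleaved substrate so more Dicer inhibition.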 The settings on record: cat-ELCCA pre-miR-21 Dicer processing, at 25 µM, active compounds read high.
Sequence of Endoribonuclease Dicer (Homo sapiens) (Q9UPY3 whole entry, looked up): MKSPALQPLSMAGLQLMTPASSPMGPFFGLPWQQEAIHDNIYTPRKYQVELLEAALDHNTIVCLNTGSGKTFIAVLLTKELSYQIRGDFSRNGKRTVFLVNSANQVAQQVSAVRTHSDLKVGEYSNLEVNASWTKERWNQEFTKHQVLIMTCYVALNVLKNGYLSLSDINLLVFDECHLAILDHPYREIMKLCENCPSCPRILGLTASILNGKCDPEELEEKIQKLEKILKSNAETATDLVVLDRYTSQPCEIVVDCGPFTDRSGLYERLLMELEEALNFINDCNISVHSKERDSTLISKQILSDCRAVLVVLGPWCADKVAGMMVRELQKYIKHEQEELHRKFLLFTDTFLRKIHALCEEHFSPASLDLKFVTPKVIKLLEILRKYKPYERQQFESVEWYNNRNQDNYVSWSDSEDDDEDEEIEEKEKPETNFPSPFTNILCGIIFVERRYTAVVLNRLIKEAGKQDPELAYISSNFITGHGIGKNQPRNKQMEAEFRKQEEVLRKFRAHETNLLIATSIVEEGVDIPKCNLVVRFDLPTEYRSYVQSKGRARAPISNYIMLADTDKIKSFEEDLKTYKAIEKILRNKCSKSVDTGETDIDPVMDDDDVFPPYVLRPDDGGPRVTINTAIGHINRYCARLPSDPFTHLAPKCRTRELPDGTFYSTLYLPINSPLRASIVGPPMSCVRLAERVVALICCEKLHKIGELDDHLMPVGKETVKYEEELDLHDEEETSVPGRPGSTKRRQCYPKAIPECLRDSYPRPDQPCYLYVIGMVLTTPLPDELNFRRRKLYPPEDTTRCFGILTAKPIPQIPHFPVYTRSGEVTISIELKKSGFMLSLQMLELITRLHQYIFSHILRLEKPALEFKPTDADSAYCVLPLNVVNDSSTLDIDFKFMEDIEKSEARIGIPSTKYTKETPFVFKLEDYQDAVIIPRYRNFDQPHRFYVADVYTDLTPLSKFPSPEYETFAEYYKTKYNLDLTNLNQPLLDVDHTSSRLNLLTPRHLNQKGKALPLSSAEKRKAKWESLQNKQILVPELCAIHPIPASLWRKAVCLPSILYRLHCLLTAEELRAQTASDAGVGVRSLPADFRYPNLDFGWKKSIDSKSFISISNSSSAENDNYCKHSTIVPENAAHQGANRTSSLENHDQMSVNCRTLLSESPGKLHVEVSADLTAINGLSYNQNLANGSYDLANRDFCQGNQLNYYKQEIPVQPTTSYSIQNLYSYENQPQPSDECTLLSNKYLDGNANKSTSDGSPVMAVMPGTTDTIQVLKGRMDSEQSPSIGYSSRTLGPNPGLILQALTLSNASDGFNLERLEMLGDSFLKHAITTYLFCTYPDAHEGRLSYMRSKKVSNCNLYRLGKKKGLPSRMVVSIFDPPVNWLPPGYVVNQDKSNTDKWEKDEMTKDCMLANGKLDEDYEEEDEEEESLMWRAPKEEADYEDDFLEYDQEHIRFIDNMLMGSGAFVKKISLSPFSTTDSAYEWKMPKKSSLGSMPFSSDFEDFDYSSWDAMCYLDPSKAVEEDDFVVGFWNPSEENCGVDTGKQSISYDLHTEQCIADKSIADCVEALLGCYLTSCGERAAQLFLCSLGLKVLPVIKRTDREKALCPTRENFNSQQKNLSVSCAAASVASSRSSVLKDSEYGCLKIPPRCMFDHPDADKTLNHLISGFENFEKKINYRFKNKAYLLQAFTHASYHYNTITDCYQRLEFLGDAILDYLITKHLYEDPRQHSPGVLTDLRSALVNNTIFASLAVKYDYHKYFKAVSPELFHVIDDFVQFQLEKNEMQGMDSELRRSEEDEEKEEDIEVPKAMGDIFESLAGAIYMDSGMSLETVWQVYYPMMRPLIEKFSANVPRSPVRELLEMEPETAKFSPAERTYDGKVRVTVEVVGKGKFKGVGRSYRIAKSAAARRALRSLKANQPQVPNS
Consider `CCCCN1C(=O)C2(/C(=C(/O)c3ccc(F)cc3)C(=O)C(=O)N2CCCOC)c2ccccc21` (stereo not given), for which the z-score is 2.27. To `O=C1CC(c2nc3ccccc3n2Cc2ccc(F)cc2)CN1c1ccccc1` (stereo not given) belongs 5.55 (active).

As for `CCOC(=O)C1=C(C)NC2=C(C(=O)c3ccccc32)C1c1ccc(OC(=O)c2ccccc2)cc1` (stereo not given), the z-score is -1.18. Consider `O=C1Nc2ccc(S(=O)(=O)Nc3ccc4oc(=O)sc4c3)c3cccc1c23`, for which the z-score was 1.49. `CC1(C)Cc2c(sc3ncn4nc(-c5ccco5)nc4c23)C(C)(C)N1`: the z-score is 0.09. `O=C(O)CC(CC(=O)Oc1ccccc1N1CCCCC1)c1ccccc1` (stereo not given): the z-score was 4.46 (active). Take `CCOC(=O)CSC(=NC)NNC(=O)c1c(C)nc2cc(C)ccn12`: the z-score is -0.21.

As to `COC(=O)c1ccc(S(=O)(=O)NCc2ccccc2)n1C`, the z-score was 1.21. The same measure for `Cn1nc(Oc2nc(N3CCCCC3)nc(N3CCCCC3)n2)ccc1=O`: 1.65; for `O=C(c1cccnc1)N(c1ccc2oc(=O)sc2c1)S(=O)(=O)c1ccccc1`: 3.74 (active). As to `COc1ccc(-c2csc3nc(-c4ccccc4F)oc(=O)c23)cc1OC`, the z-score was 0.98. The same measure for `CC(C)OC(=O)Cn1nc(C(F)(F)F)c2c1CCCC2`: 0.31. With `CC1=C(C(=O)OCC2CCCO2)C(c2cccs2)C2=C(CC(c3cccs3)CC2=O)N1` (stereo not given), the z-score was 1.27. To `FC(F)(F)c1nc(-c2ccccc2)ncc1-c1nnnn1-c1ccccc1` belongs 3.06 (active); to `O=C1c2oc3ccccc3c(=O)c2C(c2ccccc2F)N1c1nncs1` (stereo not given), -0.05; to `CCCCSc1nnc2c(n1)OC=Nc1ccc(Br)cc1-2`, 1.93.

Turning to `CCOC(=O)C(C)Oc1ccc2c(=O)c(-c3ccc(OC)c(OC)c3)c(C(F)(F)F)oc2c1` (stereo not given), the z-score is 0.03. The same measure for `CCOC(=O)C1=C(N)Oc2c(Br)cc(Cl)cc2C1C(C#N)C(=O)OCC` (stereo not given): 2.22; for `Oc1ccccc1C1=NN2C(C1)c1cc(Br)ccc1OC2c1ccncc1` (stereo not given): 12.7 (active); for `CCOC(=O)c1[nH]c2ccc([N+](=O)[O-])cc2c1CCC(=O)O`: 0.9. Take `CCCc1nnc(N2C(=O)c3oc4ccc(F)cc4c(=O)c3C2c2ccc(OC)cc2)s1` (stereo not given): the z-score is 1.52.

As to `CCOc1ccccc1C1C2=C(CCCC2=O)Nc2nnnn21` (stereo not given), the z-score was 2.2. To `Brc1cccc(CN2CCN(Cc3cccnc3)CC2)c1` belongs 1.06. To `CC(=O)N1CCc2cc(NC(=S)Nc3ccccc3Cl)ccc21` belongs 0.03. To `COc1ccc(-c2nn3c(-c4ccc(OC)cc4)nnc3c3ccccc23)cc1` belongs 3.15 (active). Take `O=C1c2ccccc2C(=O)C1c1ccccc1`: the z-score was 0.31.

`CCCCN(CC)c1ncnc2ccc(C)cc12`: the z-score was 3.53 (active).

Consider `COc1ccc(-c2cc(C(F)(F)F)nc(SCC(=O)NC3CC3)n2)cc1OC`, for which the z-score was -0.37.

With `Nc1nc(COc2ccccc2Cl)ncc1S(=O)(=O)c1ccccc1`, the z-score was -2.39. To `c1ccc(Nc2ncnc3sc(-c4ccccc4)cc23)cc1` belongs 0.51; to `CCOC(=O)N/N=C/c1ccccc1Cl`, -1.05. To `Cc1cc(=O)[nH]c(SCc2cn3cccnc3n2)n1` belongs 3.69 (active). On to `O=[N+]([O-])c1cc(Br)cnc1Sc1n[nH]c(-c2cccs2)n1`, for which the z-score was -0.81. The same measure for `CCOCc1ccc2oc(C(=O)OCCN(CC)CC)cc2c1`: 0.17.

Turning to `Cc1nc(-c2ccc(C(F)(F)F)cc2)[nH]c(=O)c1Oc1ccc(Cl)cc1Cl`, the z-score was 0.23. To `Nc1c(C(=O)c2ccc(Cl)cc2)sc2nc(-c3cccs3)cc(C(F)(F)F)c12` belongs 4.28 (active). To `Cc1cc(NC(=O)Nc2ccccc2)n(-c2ccccc2)n1` belongs -0.46; to `CC1CCN(C(=S)NC2CC3CCC2C3)CC1` (stereo not given), 2.37; to `CSc1sc(C(=O)Nc2ccc(Cl)cc2)c2c1S(=O)(=O)N(C)c1ccccc1-2`, -0.3. For the molecule `CC(C)(C)n1cnnc1Sc1ccc([N+](=O)[O-])cn1`, the z-score was 2.43. To `c1ccc2c(-c3csc(-c4ccc5c(c4)OCCO5)n3)csc2c1` belongs -0.77. To `COc1ccc(OCC(O)CN2CCC(C)CC2)cc1` (stereo not given) belongs -0.23. The same measure for `CCc1ccccc1N1CC23C=CC(O2)C(C(=O)OC(C)C)C3C1=O` (stereo not given): -0.64; for `O=S(=O)(c1cc(Cl)ccc1Cl)N1c2ccccc2OC1c1ccc(Cl)c(Cl)c1` (stereo not given): -0.36; for `O=C(CSc1nnc(-c2ccco2)c(-c2ccco2)n1)Nc1ccc(Br)cc1`: -1.71.

For `Nc1cccc2c(S(=O)(=O)N3CCCCC3)cccc12`, the z-score is -1.6. To `Cc1ccccc1CN1C=C(C(N)=O)C(C(F)(F)F)CC1` (stereo not given) belongs -0.6; to `O=C1c2ccccc2C(=O)C1c1ccccc1F`, 20.4 (active); to `CCn1c(C(O)c2ccc(C(C)C)cc2)nc2ccccc21` (stereo not given), 1.03. To `Cc1ccc(S(=O)(=O)Nc2cccc(CCc3ccccn3)c2)cc1` belongs -0.8; to `Cc1cc(C)c(C(=O)NC(=O)Nc2c(Cl)cc(Cl)cc2Cl)c(C)c1`, 0.37; to `CN(C)C(=O)Sc1nnc(C2CC2)n1-c1ccc(Cl)cc1`, 15.9. Consider `O=C(Nc1ccc(F)cc1)Nc1nnc(C2CC2)s1`, for which the z-score is 0.03.

As to `Cc1ccnc(NC(c2ccc(O)cc2)c2ccc3ccc(C)nc3c2O)c1` (stereo not given), the z-score is 4.59 (active).

Take `Cc1cccc(C)c1NC(=S)N1CCc2ccccc2C1`: the z-score was -2.91.

Consider `CCCc1nnc2n1Nc1nc3ccccc3nc1S2`, for which the z-score was 0.21.

`CCOC(=O)c1c(NC(=O)C2CCCN2S(=O)(=O)c2ccccc2)sc(C)c1C` (stereo not given): the z-score is 42.8. As for `CN(C(=O)CSc1nc(C2CCCCC2)c(C#N)c(=O)[nH]1)c1ccccc1`, the z-score was -0.59. Take `Cc1ccc(-c2ccc3c4ccccc4c(C(=O)C(F)(F)F)c-3o2)cc1`: the z-score is -0.14. Regarding `NC(=O)C1CCN(C(=O)C2CC(c3ccc(Cl)cc3)=NO2)CC1` (stereo not given), the z-score is -1.13. To `Cc1cccc(C)c1NC(=S)NCCC(=O)O` belongs 1.63. To `Cc1ccc(NC(=O)Nc2cc(-c3ccccc3)nn2C)cc1Cl` belongs 0.04. The same measure for `O=C1c2cccnc2C(=O)N1c1ccc(-c2nc3ccccc3o2)cc1`: 2.88.

In the case of `CC(C)NC(=O)NNc1cc(N(C)C)c(C#N)c(N(C)C)n1`, the z-score was -3.01. In the case of `CCOC(=O)c1sc(N2C(=O)c3oc4ccccc4c(=O)c3C2c2cccs2)nc1C` (stereo not given), the z-score was 1.43. The same measure for `Cc1c(C)c(C)c(CSCC(=O)N/N=C/C=C/c2ccccc2)c(C)c1C`: 1.61. To `Cc1ccc(-c2nnc(NCc3ccccc3)c3ccccc23)cc1S(=O)(=O)N1CCOCC1` belongs 3.46 (active). To `CCOC(=O)c1c(N)sc2c1CC(C)(C)OC2` belongs -0.32; to `CCc1ccnc(NS(=O)(=O)c2ccc3c(c2)OCCO3)c1`, 0.59; to `O=C(Oc1ccc(Br)cc1)c1cccnc1`, 5.46 (active). For `NS(=O)(=O)c1ccc2c(c1)OCCO2`, the z-score is -0.87. The same measure for `FC(F)(F)c1cccc(NC(=S)NNc2nccc(C(F)(F)F)n2)c1`: 3.39 (active); for `CCOC(=O)c1sc2ccccc2c1N`: 0.22.

In the case of `CCOC(=O)c1c(C)oc2ccc(OCc3ccc(C(=O)OC)cc3)cc12`, the z-score is 0.32.

Regarding `c1ccc(-c2cc(-c3ccccc3)[nH]n2)cc1`, the z-score is 0.74. As for `CCCOc1ccc(N2C(=O)CC(N3CCC(C)CC3)C2=O)cc1` (stereo not given), the z-score was 1.2.

For the molecule `Cn1nccc1NS(=O)(=O)c1ccc(F)cc1`, the z-score was -0.57. To `CN(C)c1ccc(NC(=O)C(=O)NCCO)cc1` belongs 3.85 (active). In the case of `Cc1cccc(NC(c2ccc3c(c2)OCO3)c2ccc3ccc(C)nc3c2O)n1` (stereo not given), the z-score is 1.45. To `N#C/C(=C\c1sccc1Oc1ccccc1)S(=O)(=O)c1ccc(Cl)cc1` belongs -1.9; to `Cc1ccc(O)c(-c2cnc3ccccc3n2)c1`, -1.69. The same measure for `CC(CC(=O)O)Oc1ccc(Cl)cc1[N+](=O)[O-]` (stereo not given): -0.09; for `CCOC(=O)C1Cn2c(nc3c(c2=O)C(C)(CC)Cc2ccccc2-3)S1` (stereo not given): 3.52 (active).

For `CCOC(=O)C1=C(C)NC2=C(C(=O)c3ccccc32)C1c1cccc(F)c1` (stereo not given), the z-score is -1.25.

Consider `Cc1cccn2cc(-c3cccc(S(=O)(=O)N4CCCCC4)c3)nc12`, for which the z-score is 0.61.

Consider `COc1ccc(-c2nn3c(-c4ccccc4)nnc3s2)cc1OC`, for which the z-score was -0.95.

As to `Cc1ccc2c(c1)sc1ncc(NC(=O)c3ccc(C(C)(C)C)cc3)c(=O)n12`, the z-score is -1.01. With `O=C(NC(=O)c1c(F)cccc1F)Nc1ccc(Br)cc1F`, the z-score was 0.21. The same measure for `O=C(O)CCC(=O)c1ccc2ccccc2c1`: 0.56; for `O=c1c(-c2ccccc2)coc2cc(O)ccc12`: 3.37 (active). To `Cc1cc(C)cc(Oc2coc3cc(OCC(=O)O)ccc3c2=O)c1` belongs -0.66; to `CCOC(=O)c1sc(SC)c(-c2ccccc2)c1N`, 11.5 (active). The same measure for `CCOC(=O)C(NC(=O)c1ccccc1)(OC(C)C)C(F)(F)F` (stereo not given): 0.49; for `C=CCNC(=O)CSc1nc2c(c(C(F)(F)F)n1)CCc1ccccc1-2`: 1.7; for `C=CCn1c(SCc2nnc(SCC(=O)c3ccc(Cl)cc3)o2)nnc1-c1ccccc1`: 1.72.
